Out of some 200,000 compounds screened, about 25 (0.01%) were called active. Roughly 23% stayed inconclusive and do not appear here. Calls come from the whole dose curve; as a rule, active = well fitted inhibition curve with a large enough effect in the signal ratio, with a control signal flat (not every such curve was filed as active); inconclusive = small, poorly fitted or top-dose-only effect, or effect the other way, or a change in a side signal; inactive = flat fitted curve, though single readings scatter; the % refers to the signal ratio. Shown is part of a subset that was picked to be rich in actives.
Experiment: qHTS Assay for Modulators of Lamin A Splicing
Conditions: HeLa LMNA splicing GFP/RFP minigene ratio, 48 h; series mostly up to 46 µM; ratio change, negative = inhibition: at the top concentration
From the text: NCGC Assay Overview: Hutchinson-Gilford Progeria Syndrome (HGPS) is a pediatric premature aging disease caused by a spontaneous mutation in the lamin A/C (LMNA) gene. The mutation activates a cryptic splice site in the LMNA pre-mRNA which results in production of a pre-lamin A protein that cannot be processed properly. The mutant protein accumulates in the nucleus and negatively affects numerous cellular functions. Correction of the splicing defect in HGPS patient cells using a targeted oligonucleotide (exo11) leads to reversal of the cellular disease phenotypes. To identify small molecule modulators of aberrant LMNA splicing, a homogenous assay was constructed in HeLa cells that used a GFP containing minigene to report on correction of aberrant splicing in lamin A and a RFP (DsRed2) to report on cell viability, uniformity and nonspecific effects on the assay signal. This assay was adapted to laser-scanning microplate cytometry (Acumen, TTP Labtech) where miniaturization of the assay to a 1,536-well plate format was possible. References: Bowen, W. P.; Wylie, P. G. Application of Laser-Scanning Fluorescence Microplate Cytometry in High Content Screening. Assay Drug Dev Technol 2006;4:209-221. Scaffidi P, Misteli T. Reversal of the cellular phenotype in the premature aging disease Hutchinson-Gilford progeria syndrome. Nat.
NCGC Assay Protocol Summary: Reagents/Controls: Stable clones expressing DsRed2 and lamin A-EGFP were generated by Cell and Molecular Technologies in S3 HeLa cells. HeLa cells were prepared for the assay when they were 70-90% confluent. The cells were counted and resuspended in Opti-MEM I (no phenol red; Gibco), 2% FBS, 1% penicillin/ streptomycin (Gibco) at concentration of 120 cells/uL concentration. The suspension was passed through a Falcon basket filter with pore size 40um (Beckton Dickson). Control titrations: column […] 1536-well plate contained a sixteen point titration (1:2 dilutions) in duplicate of ancitabine (Sigma: A8598) beginning at 40 uM final concentration. Column 2 contained a sixteen point titration (1:2 dilutions) of cycloheximide beginning at 1.4 mM final concentration. Column 3 contained ancitabine at 40 uM and column 4 contained was the vehicle control (0.5% DMSO final concentration). Assay Steps: 5 uL of HeLa cells were plated in Aurora LoBase black clear bottom (cyclic-olefin polymer) 1536-well plates at a final density of 600 cells/well. Controls and library compounds were added with a 1536-well pin array using the Kalypsys pin-tool. The plates were then incubated for 48 hrs in a cell-culture incubator (37 °C; 5% CO2, 98% humidity). Following incubation the plates were read on the Acumen Explorer using the 488 nm laser. Data was collected on objects between 10 and 100 um in size. Cell objects were defined by a 15 um width x 10 um depth filter. The ratio of the total object intensity in PMT1 (500-530 nm emission; GFP) over PMT3 (575-640 nm emission; RFP) was calculated for analysis. Keywords: NIH Roadmap, MLSCN, MLI, MLSMR, qHTS, NCGC, lamin A, Progeria, RNA splicing.
% is set by controls: 0 for no effect and ±100 for the full control effect.

Ratio change, negative = inhibition, inactive:
CCc1nnc2c3ccccc3nc(N3CCN(c4ccc(C)cc4C)CC3)n12 -13.9%
CC(C)CCN(C(=O)Nc1ccc(Cl)c(Cl)c1)C(C)c1cccs1 (stereo not drawn) -17.5%
Cc1cccc(NC(=O)N2CCC(CN3CCc4ccccc4C3)CC2)c1C 3.54%
O=C(NCCCN1CCOCC1)c1ccccc1NS(=O)(=O)c1ccc(F)cc1 -16%
O=C(Nc1ccccc1F)C(c1ccccc1)N1Cc2ccccc2C1=O (stereo not drawn) 18.7%
Cc1cccc(C)c1NC(=S)N(Cc1cccnc1)Cc1ccccc1Cl 17.6% [at 9.22 µM]
CCc1ccc(C2C(C(=O)Nc3ccccc3)=C(C)Nc3c(C(=O)Nc4ccc(C)cc4)cnn32)cc1 (stereo not drawn) -11.7%
Cc1nc(N2CCC(C)CC2)c2c(C)c(C(=O)Nc3cc(F)ccc3C)sc2n1 11.2% [at 9.22 µM]
COc1cc(/C=N/Nc2ccc(C)cc2)cc(Br)c1O 10.1%
Cc1cc(NC(=O)CSc2nc3c(cc2C#N)CCCCC3)no1 16.5%
CC(=O)c1ccc(NC(=O)CSc2nc(-c3ccccc3F)nc3c2c(=O)n(C)c(=O)n3C)cc1 -9.49%
COc1ccc(CCNC(=O)c2ccc(CSCc3ccc(C)cc3)o2)cc1OC -5.92%
Cc1nnc(SCC(=O)NNC(=O)c2ccc(Cl)cc2)n1CC1CCCO1 (stereo not drawn) -6.72%
CCOC(=O)Cn1c(=O)n(-c2ccccc2OC)c2nc(-c3cccc(F)c3)nc(C(N)=O)c21 -9.35%
Cc1cccc(Oc2c([N+](=O)[O-])c(=O)n(C)c3ccccc23)c1 4.53%
O=C1COc2ccc(C(=O)COC(=O)C3CC(O)CN3S(=O)(=O)c3ccc(Cl)cc3)cc2N1 (stereo not drawn) -23.2%
Cc1ccccc1CN1C(=O)c2ccccc2Sc2ccc(C(=O)NCCCN3CCOCC3)cc21 -5.48%
Cc1ccc(C)c(N2CCN(S(=O)(=O)c3ccc4c(c3)C(C(C)C)C(=O)N4)CC2)c1 (stereo not drawn) -10.7%
COc1cc(CN(C(=O)c2ccccc2Br)c2ccccn2)cc(OC)c1OC 4.95%
Cc1ccc(CSc2nc3cccnc3n2Cc2ccc(C(=O)NC3CC3)cc2)cc1 11%
CCN(CC)c1nn2c(=O)c(C(=O)NCCc3ccccc3)cnc2s1 2.29%
COc1ccc(N(CC(=O)NC2CCCC2)C(=O)CS(=O)CC(=O)Nc2ccc3c(c2)OCO3)cc1 (stereo not drawn) 16.3%
CC(C)(C)NC(=O)COC(=O)c1cc(Cl)ccc1[N+](=O)[O-] -6.76%
COc1ccc(NC(=O)N2CCCn3nc(C)cc32)cc1OC 6.06%
C/C(CC(=O)N1CCN(C=O)CC1)=N\NC(=O)c1ccc(Br)cc1 8.38%
COc1cccc(N(Cc2nnc3n2CCCCC3)C(=O)Nc2ccccc2F)c1 -6.23%
COc1ccc(C2=NN(C(=O)CCC(=O)O)C(c3cccs3)C2)cc1OC (stereo not drawn) 4.17%
Cc1nc(N2CCCCC2)sc1C=O -9.95%
CC(C)(C)n1nnnc1C(c1ccc(Cl)cc1)N1CCSCC1 (stereo not drawn) -14% [at 46.1 µM]
Cc1ccc([N+](=O)[O-])c(OCCCNCC(C)O)c1 (stereo not drawn) -18.3%
O=C(Nc1ccccc1C(=O)O)c1cc(S(=O)(=O)N2CCCCC2)cs1 5.58%
O=Cc1ccc(Oc2cccc(C(F)(F)F)c2)nc1 11.1%
N#C/C(=C(\O)C(F)(F)F)c1nnc2n1CCCCC2 -13.7%
CC(=O)N1CCCc2ccc(NS(=O)(=O)c3ccc(F)cc3F)cc21 6.09%
COc1cc(C(=O)Nc2cc(C(F)(F)F)ccc2-n2cncn2)cc(OC)c1OC -20%
S=c1[nH]nc(-c2cccs2)n1/N=C/c1cccs1 21.8% [at 9.22 µM]
Cc1ccc(C)c(-n2nnnc2SCC(=O)c2c(N)n(C)c(=O)n(C)c2=O)c1 -17.5% [at 9.22 µM]
Cc1cccc(NC(=O)c2ccc(F)c(S(=O)(=O)N(C)C3CCCCC3)c2)c1 -4.34%
O=C(NC(=S)Nc1cccc(-c2ccc(CO)o2)c1)c1cccs1 -2.34%
CCCN(CCC)CCNC(=O)c1ccc2c(c1)NC(=O)C(CS(=O)(=O)Cc1cccc(Br)c1)N2 (stereo not drawn) -3.12%
COCCN(C(=O)c1ccccc1F)c1c(N)n(Cc2ccccc2)c(=O)[nH]c1=O -12.5%
C/C(Cn1nnc2ccccc21)=N\OC(=O)c1cc(F)c(F)cc1Cl 0.235%
COc1cc(NC(=O)c2cccnc2SC)cc(OC)c1 -6.83%
COc1ccc2ncc3c(-c4ccc(C)c(C)c4)nn(CC(=O)NC4CCCC4)c3c2c1 -11.7%
CCOC(=O)c1c(-c2cccc(N)c2)cn2ccccc12 7.28%
COc1cc2c(C(=O)N3CCN(C)CC3)c(CSc3ccccc3)n(C)c2cc1Br -21.8%
N#Cc1c(NC(=O)C2CC(Cl)=CCC2C(=O)O)sc2c1CCCCC2 (stereo not drawn) 0.744%
COc1cccc(N2CCN(C(=O)CCCCCn3c(=O)[nH]c4ccccc4c3=O)CC2)c1 -15.3%
COc1cccc(NC(=O)c2ccc3nc(CCc4ccccc4)oc3c2)c1 -1.82%
CCOC(=O)c1c(C)oc2nc(C)nc(N3CCN(c4ccc(OC)cc4)CC3)c12 -15.4%
CC(C(=O)N=Nc1c(O)n(C)c2ccc(Br)cc12)n1cnc2ccccc2c1=O (stereo not drawn) -4.31%
Cc1ccc(/C([O-])=C(/C(=S)NCc2ccco2)[n+]2ccccc2)cc1[N+](=O)[O-] 1.77%
COc1ccccc1CN(C)c1nnnn1-c1ccccc1 -21.9%
COc1ccccc1NC(=O)C1=C(C)Nc2nc(SCC(=O)c3ccc(C)cc3)nn2C1c1ccccc1C (stereo not drawn) 17.2%
CCOc1ccc(Nc2ncnc3scc(-c4ccc(OC)cc4)c23)cc1 -25.8%
CCOc1ccc(NC(=O)C(CC(C)C)N2Cc3ccccc3C2=O)cc1 (stereo not drawn) -8.38%
CCOC(=O)c1c(SCC(=O)Nc2cccc(C)c2C)nc(=O)[nH]c1C -5.72%
CCOC(=O)c1sc(=NC(=O)/C=C/c2cccs2)n(C)c1C 2.93% [at 9.22 µM]
COCCCNC(=S)NCCNc1nc2cc(C)c(C)cc2cc1C#N -12%
Cc1csc(NC(=O)Nc2ccccc2[N+](=O)[O-])n1 2.56%
COc1ccc(NC(=O)c2sc3nc(-c4cc5cccc(OC)c5oc4=O)[nH]c(=O)c3c2C)cc1 13%
CC(=O)Nc1cccc(NC(=O)c2c(-c3ccccc3)noc2C)c1 -4.51% [at 46.1 µM]
COCCNC(=O)c1ccc(-n2c(SCc3cccnc3)nc3ccccc3c2=O)cc1 2.39%
Cc1ccc(Cl)cc1N1CCN(C(=O)c2cnc3c(-c4ccc(F)cc4)c(C)nn3c2C)CC1 2.41%
COc1ccc(CNS(=O)(=O)c2cc3c4c(c2)CCN4C(=O)CC3)cc1 -8.87%
CC1CN(/C=C/C(=O)C(F)(F)F)CC(C)O1 (stereo not drawn) -0.822%
O=C(NCCc1ccccc1)c1cnc2sc(N3CCCC3)nn2c1=O 15.1%
COc1cc(/C=C/C(=O)OCC(=O)N2CCOCC2)ccc1OCC#N -0.73%
CCCNC(=O)CCC(=O)N1Cc2ccccc2Oc2ncccc21 8.53%
CN(C(=O)CSc1nncc2ccccc12)C1CCCCC1 -27.8%
CN(C)S(=O)(=O)N1CCN(c2ccc([N+](=O)[O-])cc2)CC1 10.9% [at 9.22 µM]
C/C(CC(=O)Nc1ccc(C)cc1C)=N\NC(=O)C(C)C 0.278%
CCOC(=O)c1cccc(NC(=O)c2cc(S(=O)(=O)N3CCCC(C)C3)cn2C)c1 (stereo not drawn) -2.92%
COC(=O)C(C)NC(=O)COc1ccc2ccccc2c1 (stereo not drawn) 4.35%
Fc1ccccc1N=C1Nc2cccc3cccc1c23 -7.4%
O=C(CN(c1cccc(Cl)c1)S(=O)(=O)c1ccccc1)NN=C1CCCC1 14.5%
CCc1ccc(NS(=O)(=O)c2ccc3[nH]cc(C(=O)NCCc4cccc(C)c4)c(=O)c3c2)cc1 -2.18%
CCN1CCN(CCCNC(=O)c2ccc3c(c2)sc2nc(-c4ccc(OC)cc4)cn23)CC1 20.5%
CSc1nc2c(c(=O)[nH]1)C(c1cccc(Cl)c1Cl)CC(=O)N2 (stereo not drawn) -8.67% [at 9.22 µM]
CC(=O)c1ccc(NC(=O)CSc2c(C(C)C)cnc3c2c(=O)n(C)c(=O)n3C)cc1 -2.64%
Cc1cccc(NC(=O)c2cc([N+](=O)[O-])ccc2N2CCN(C)CC2)c1 -17.1%
Cc1ccc(C(c2nnnn2C(C)(C)C)N2CCc3ccccc3C2)cc1 (stereo not drawn) -3.87% [at 46.1 µM]
O=C(CC1C(=O)NCCN1Cc1ccc(-c2ccccc2)cc1)NCc1ccncc1 (stereo not drawn) 13.2%
CC1CCN(C(=S)c2cccc([N+](=O)[O-])c2)CC1 -6.14%
Cc1ccc(S(=O)(=O)NC(=O)N2CCCN(Cc3ccc(F)cc3)CC2)cc1 -2.61%
Cc1c(CCOC(=O)c2cc([N+](=O)[O-])ccc2Cl)sc[n+]1CCCCS(=O)(=O)[O-] 11.9%
CCOc1ccc(-n2cnc3c(=O)[nH]c(N)nc32)cc1 19.4%
COc1ccc(NS(=O)(=O)c2ccc(O)c(C(=O)OCC(=O)NC3CCCCC3)c2)cc1 -10.8%
CCc1cccc(NC(=O)CN(C)S(=O)(=O)c2ccc3[nH]c4c(c3c2)CCCC4)c1 -8.85%
COc1cccc(NC(=O)C(=O)NCC(c2ccc3c(c2)OCO3)N2CCN(C)CC2)c1 (stereo not drawn) 2.28%
Cc1cnc(C(=O)OCC(=O)N2CCc3ccccc32)cn1 1.94% [at 9.22 µM]
Cc1cccc(OCCC(=O)Nc2cc(S(=O)(=O)N3CCCCC3)ccc2N2CCOCC2)c1 6.84%
Cc1nc([N+](=O)[O-])cn1CC(=O)Nc1ccc2c(c1)OCO2 -9.08%
Cc1cccc(N2CCN(C(=O)CCSCc3ccccc3F)CC2)c1C -21.7%
Cc1ccccc1C(=O)Nc1ccc(N2CCCCCC2)cc1 7.32%
Cc1ccc(C)c(-n2ccnc2SCC(N)=O)c1 7.68%
COc1ccc(C(=O)Nc2cccc(S(C)(=O)=O)c2)cc1 -6.99%
COc1ccc(SCc2cc(=O)c3ccc(C)c(C)c3[nH]2)cc1 -9.07%
Cc1ccccc1N1C(=O)C(Oc2ccc(Cl)cc2)C1CNCC1CCCO1 (stereo not drawn) 5.13%
COc1cc(Cl)c(C)cc1Nc1nnc(-n2nc(C)cc2C)c2ccccc12 1.63%
CC1(C)CC(=O)c2cnc3nc4ccccc4n3c2C1 0.78%
O=C(C1COc2ccccc2O1)N(Cc1cccnc1)c1nc2c(F)cc(F)cc2s1 (stereo not drawn) -5.27%
O=C(Nc1ccc2nc(SCCOc3ccccc3Cl)sc2c1)c1ccco1 1.78%
Cc1cc(C)c2c(NC(=O)C3CC3)nn(C)c2n1 2.71%
COc1cccc(C(O)Cc2nc3ccccc3n2C)c1OC (stereo not drawn) -1.35%
CC1(C)CN(c2ccc(-c3ccnc4ncnn34)cc2)C1=O -28.7%
CC1(C)OC(=O)C(=CSc2ccc(C(C)(C)C)cc2)C(=O)O1 -8.64%
CSc1ccc(/C=N\NC(=O)CC(=O)NC(C)C)cc1 8.49%

— PubChem BioAssay AID1487 (National Center for Advancing Translational Sciences (NCATS), 2009)
